Measured values taken from PubChem BioAssay (NCI).
The panel holds about 83,000 compounds, 20% with a hit somewhere; the sample as a whole holds those more often.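 Assay: single dose, 48 h. Readout: percent growth (0 = no net growth; negative = cell death). Active: <10.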 The source made the active and inactive calls.

These molecules were tested on SF-295 CNS (assay: NCI-60 one-dose screen, 48 h (100 = growth as untreated, 0 = no growth, -100 = all killed)). Conditions: 10 µM unless noted.
With `COc1ccccc1-c1ccc2c(N)c(C(=O)c3ccc4c(c3)OCO4)sc2n1` the growth was 63.9% (inactive). For `CC(=O)C1=C(O)C=C2Oc3c(C(=O)/C=C/c4cc(C(F)(F)F)cc(C(F)(F)F)c4)c(O)c(C)c(O)c3[C@]2(C)C1=O`, the growth was -17.4% (active). `CC/C=C\C[C@H](O)C/C=C1/C(=O)C=C[C@@H]1C/C=C\CCCC(=O)NC(C)C` was tested, and the growth was 6.21% (active). For `COc1ccc(C(=O)c2sc3nc4c(cc3c2N)CCCC4)cc1OC`, the growth was 28.6% (inactive). With `CS(CCCCN=C=S)=NC(=O)c1c(F)c(F)c(F)c(F)c1F` (stereo not drawn) the growth was 102% (inactive). `COc1ccc(-c2c(C)noc2-c2ccc(O)cc2O)cc1` was tested, and the growth was 97.6% (inactive). `COc1ccc(C(=O)c2sc3nc(-c4ccccc4OC)ccc3c2N)cc1OC` was tested, and the growth was 47.9% (inactive). In the case of `NC1=CC(=O)C(=O)c2ccccc21`, the growth is reported as 80.7% (inactive). In the case of `COc1ccc(C(=O)c2sc3nc4c(c(C(F)(F)F)c3c2N)CN(C(C)=O)CC4)cc1OC`, the growth is reported as 86.2% (inactive). `COc1cc(C(=O)/C=C/c2c(C)n([O-])c3ccc(C)cc3[n+]2=O)cc(OC)c1OC` was tested, and the growth was 110% (inactive). `COc1cc(C2C(C(=O)c3cccs3)=C(O)C(=O)N2CCN2CCOCC2)cc(OC)c1OC` (stereo not drawn) was tested, and the growth was 100% (inactive). `COC(=O)C12C3C(=O)N(c4ccc(OC)cc4)C(=O)C3C(c3cn(-c4ccccc4)nc3C)N1[C@H](c1cn(-c3ccccc3)nc1C)[C@@H]1C(=O)N(c3ccc(OC)cc3)C(=O)[C@@H]12` (stereo partly drawn) was tested, and the growth was 91.8% (inactive). With `COc1cc(C2CC(=O)Nc3c2cnn3Cc2ccco2)cc2c1OCCO2` (stereo not drawn) the growth was 62% (inactive). In the case of `COc1ccc(C2CC(=O)Nc3c2c(C)nn3-c2nc3ccccc3[nH]2)cc1` (stereo not drawn), the growth is reported as 85.9% (inactive). For `CCn1cc2c(cc1=O)-c1nc3ccccc3c3ccnc(c13)C2=O`, the growth was 29.9% (inactive). For `NCc1cn2cc(Cl)sc2n1`, the growth was 102% (inactive). With `CCOc1ccc(Nc2nc(-c3c(C)nc4ncccn34)cs2)cc1` the growth was 17.1% (inactive). For `N#CC1=C(N)Oc2c(ccc3ccccc23)C1c1cccs1` (stereo not drawn), the growth was 24.7% (inactive). `CCOC(=O)C12CCCC1=CC(=O)CC2` (stereo not drawn) was tested, and the growth was 115% (inactive). For `CCCC(=O)Oc1ccc(/C(=C(/CC)Cc2ccccc2)c2ccc(OCCN3CCCC3)cc2)cc1`, the growth was 100% (inactive). In the case of `C=C1CCC2C3(C)COC(c4ccc(OC)cc4Br)OC3CCC2(C)C1/C=C/C1=CCOC1=O` (stereo not drawn), the growth is reported as 60.6% (inactive). With `CS(=O)(=O)c1c(Nc2ccccc2)n[nH]c1N` the growth was 126% (inactive). With `CC/C=C\C[C@H](O)C/C=C1/C(=O)C=C[C@@H]1C/C=C\CCCC(N)=O` the growth was -22.2% (active). With `CCN(CC)C12CCCCC1(C)C(C#N)(C#N)C(C#N)=C(N)O2` (stereo not drawn) the growth was 98% (inactive). For `O=C1c2c[n+](Cc3ccccc3)ccc2-c2nc3ccccc3c3ccnc1c23`, the growth was -17.4% (active). With `Cc1nn(-c2nc3ccccc3[nH]2)c2c1C(c1ccc3c(c1)OCO3)CC(=O)N2` (stereo not drawn) the growth was -36.3% (active). For `O=c1ccc2cc3ccccc3cc2[nH]1`, the growth was 95.4% (inactive). `O=C(Nc1cccc2[nH]c(C(F)(F)F)nc12)c1ccc(Br)cc1F` was tested, and the growth was 35.3% (inactive). In the case of `COc1cc(-c2cnc3nonc3n2)c(OC)c2c1OCO2`, the growth is reported as 104% (inactive). With `COc1cnc2c(c1)C(=O)c1c-2n(CCCBr)c(=O)c2cc([N+](=O)[O-])ccc12` the growth was -11.3% (active). In the case of `Clc1cccc(Nc2nc(Nc3cnc4ccccc4c3)c3[nH]cnc3n2)c1`, the growth is reported as 94.6% (inactive). `COc1cc(C2CC(=O)c3c(C)nn(-c4nc5ccccc5[nH]4)c3C2)cc(OC)c1OC` (stereo not drawn) was tested, and the growth was 64.7% (inactive). With `CC(C)Oc1nc2c(c(=O)n(C)c(=O)n2C)n1C` the growth was 101% (inactive). With `CC/C=C\C[C@H](F)C/C=C1/C(=O)C=C[C@@H]1C/C=C\CCCC(=O)OC` the growth was 4.48% (active). In the case of `Cc1ccn2c(-c3csc(Nc4cccc(O)c4)n3)c(C)nc2c1`, the growth is reported as 16.3% (inactive). With `O=C(/C=C/c1cc2ccccc2[nH]c1=O)/C=C/c1cc2ccccc2[nH]c1=O` the growth was 4.04% (active). In the case of `COc1ccc(-c2cnoc2-c2cc(OC)c3c(c2)OCCO3)cc1`, the growth is reported as 9.28% (active). For `CC/C(Cc1ccccc1)=C(\c1ccc(OCCN2CCCC2)cc1)c1ccc(OC(C)=O)cc1`, the growth was 99.6% (inactive). For `C[C@]12C[C@@H](c3ccoc3)OC(=O)[C@@H]1CC[C@]1(C)[C@@H]2CC[C@@H](O)[C@]1(C)O`, the growth was 51.7% (inactive).

The molecules below were run on UACC-257 melanoma in the same assay as above. Conditions: 10 µM unless noted.
With `COc1ccccc1-c1ccc2c(N)c(C(=O)c3ccc4c(c3)OCO4)sc2n1` the growth was 81.4% (inactive). With `CC(=O)C1=C(O)C=C2Oc3c(C(=O)/C=C/c4cc(C(F)(F)F)cc(C(F)(F)F)c4)c(O)c(C)c(O)c3[C@]2(C)C1=O` the growth was -51.4% (active). `CC/C=C\C[C@H](O)C/C=C1/C(=O)C=C[C@@H]1C/C=C\CCCC(=O)NC(C)C` was tested, and the growth was -4.26% (active). With `COc1ccc(C(=O)c2sc3nc4c(cc3c2N)CCCC4)cc1OC` the growth was 79.6% (inactive). With `CS(CCCCN=C=S)=NC(=O)c1c(F)c(F)c(F)c(F)c1F` (stereo not drawn) the growth was 61.5% (inactive). `COc1ccc(-c2c(C)noc2-c2ccc(O)cc2O)cc1` was tested, and the growth was 111% (inactive). For `COc1ccc(C(=O)c2sc3nc(-c4ccccc4OC)ccc3c2N)cc1OC`, the growth was 86.6% (inactive). In the case of `NC1=CC(=O)C(=O)c2ccccc21`, the growth is reported as 51.5% (inactive). For `COc1ccc(C(=O)c2sc3nc4c(c(C(F)(F)F)c3c2N)CN(C(C)=O)CC4)cc1OC`, the growth was 99.2% (inactive). In the case of `COc1cc(C(=O)/C=C/c2c(C)n([O-])c3ccc(C)cc3[n+]2=O)cc(OC)c1OC`, the growth is reported as 47.7% (inactive). `COc1cc(C2C(C(=O)c3cccs3)=C(O)C(=O)N2CCN2CCOCC2)cc(OC)c1OC` (stereo not drawn) was tested, and the growth was 108% (inactive). In the case of `COC(=O)C12C3C(=O)N(c4ccc(OC)cc4)C(=O)C3C(c3cn(-c4ccccc4)nc3C)N1[C@H](c1cn(-c3ccccc3)nc1C)[C@@H]1C(=O)N(c3ccc(OC)cc3)C(=O)[C@@H]12` (stereo partly drawn), the growth is reported as 98% (inactive). With `COc1cc(C2CC(=O)Nc3c2cnn3Cc2ccco2)cc2c1OCCO2` (stereo not drawn) the growth was 82.2% (inactive). `COc1ccc(C2CC(=O)Nc3c2c(C)nn3-c2nc3ccccc3[nH]2)cc1` (stereo not drawn) was tested, and the growth was 111% (inactive). In the case of `CCn1cc2c(cc1=O)-c1nc3ccccc3c3ccnc(c13)C2=O`, the growth is reported as 74.2% (inactive). `NCc1cn2cc(Cl)sc2n1` was tested, and the growth was 105% (inactive). For `CCOc1ccc(Nc2nc(-c3c(C)nc4ncccn34)cs2)cc1`, the growth was 78.8% (inactive). With `N#CC1=C(N)Oc2c(ccc3ccccc23)C1c1cccs1` (stereo not drawn) the growth was 75.1% (inactive). For `CCOC(=O)C12CCCC1=CC(=O)CC2` (stereo not drawn), the growth was 94.4% (inactive). In the case of `CCCC(=O)Oc1ccc(/C(=C(/CC)Cc2ccccc2)c2ccc(OCCN3CCCC3)cc2)cc1`, the growth is reported as 87.6% (inactive). `C=C1CCC2C3(C)COC(c4ccc(OC)cc4Br)OC3CCC2(C)C1/C=C/C1=CCOC1=O` (stereo not drawn) was tested, and the growth was 58.3% (inactive). In the case of `CS(=O)(=O)c1c(Nc2ccccc2)n[nH]c1N`, the growth is reported as 105% (inactive). In the case of `CC/C=C\C[C@H](O)C/C=C1/C(=O)C=C[C@@H]1C/C=C\CCCC(N)=O`, the growth is reported as -11.7% (active). `CCN(CC)C12CCCCC1(C)C(C#N)(C#N)C(C#N)=C(N)O2` (stereo not drawn) was tested, and the growth was 114% (inactive). With `O=C1c2c[n+](Cc3ccccc3)ccc2-c2nc3ccccc3c3ccnc1c23` the growth was -67.9% (active). With `Cc1nn(-c2nc3ccccc3[nH]2)c2c1C(c1ccc3c(c1)OCO3)CC(=O)N2` (stereo not drawn) the growth was 69.1% (inactive). With `O=c1ccc2cc3ccccc3cc2[nH]1` the growth was 96.5% (inactive). In the case of `O=C(Nc1cccc2[nH]c(C(F)(F)F)nc12)c1ccc(Br)cc1F`, the growth is reported as 40.1% (inactive). In the case of `COc1cc(-c2cnc3nonc3n2)c(OC)c2c1OCO2`, the growth is reported as 93.6% (inactive). In the case of `COc1cnc2c(c1)C(=O)c1c-2n(CCCBr)c(=O)c2cc([N+](=O)[O-])ccc12`, the growth is reported as -32.3% (active). `Clc1cccc(Nc2nc(Nc3cnc4ccccc4c3)c3[nH]cnc3n2)c1` was tested, and the growth was 81.7% (inactive). With `COc1cc(C2CC(=O)c3c(C)nn(-c4nc5ccccc5[nH]4)c3C2)cc(OC)c1OC` (stereo not drawn) the growth was 98.7% (inactive). `CC(C)Oc1nc2c(c(=O)n(C)c(=O)n2C)n1C` was tested, and the growth was 88% (inactive). `CC/C=C\C[C@H](F)C/C=C1/C(=O)C=C[C@@H]1C/C=C\CCCC(=O)OC` was tested, and the growth was -0.592% (active). `Cc1ccn2c(-c3csc(Nc4cccc(O)c4)n3)c(C)nc2c1` was tested, and the growth was 77.2% (inactive). In the case of `O=C(/C=C/c1cc2ccccc2[nH]c1=O)/C=C/c1cc2ccccc2[nH]c1=O`, the growth is reported as -31.9% (active). With `COc1ccc(-c2cnoc2-c2cc(OC)c3c(c2)OCCO3)cc1` the growth was 69.7% (inactive). With `CC/C(Cc1ccccc1)=C(\c1ccc(OCCN2CCCC2)cc1)c1ccc(OC(C)=O)cc1` the growth was 93.9% (inactive). `C[C@]12C[C@@H](c3ccoc3)OC(=O)[C@@H]1CC[C@]1(C)[C@@H]2CC[C@@H](O)[C@]1(C)O` was tested, and the growth was 83% (inactive).
